“And” between values parts separate entries of the source, which are not always exact repeats. Equal values may be shown once. Out of some 5,500 compounds screened, about 2,000 (36%) were called active. Another 18% or so got no clear call; they are omitted. Cut-off read from the data, not from the text of the source: active = normalized growth mostly below about 0.91 (no sharp cut-off); inconclusive = no clear call, values can overlap the other calls; inactive = mostly above about 0.92. Some of the results follow.
Assay: chemical genetic growth profiling, strain panel (AID 1159580);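 note: tested at 20 µM; growth read once vehicle control cultures reached saturation at 30 °C; 1 = growth at the plate median or of vehicle wells; lower values mean less growth of the strain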
Conditions: growth OD

Measured: normalized growth

CNC(=O)Oc1ccc2c(c1)C1(C)CCN(C)C1N2C (centres undefined)
inactive: S. cerevisiae deletion strains, locus YAL013W, strain DEP1, active compounds read low 0.999 | S. cerevisiae deletion strains, locus YAL040C, strain CLN3, active compounds read low 0.99 | S. cerevisiae deletion strains, locus YBR021W, strain FUR4, active compounds read low 1.04 and 1.03 | S. cerevisiae deletion strains, locus YBR229C, strain ROT2, active compounds read low 1 and 1.01 | S. cerevisiae deletion strains, locus YCL029C, strain bik1, active compounds read low 0.991 and 1.01 | S. cerevisiae deletion strains, locus YCL061C, strain MRC1 (second series), active compounds read low 0.978 | S. cerevisiae deletion strains, locus YDL035C, strain GPR1, active compounds read low 1.01 and 1 | S. cerevisiae deletion strains, locus YDL074C, strain BRE1, active compounds read low 1.01 and 1 | S. cerevisiae deletion strains, locus YDL101C, strain DUN1, active compounds read low 0.994 and 0.998 | S. cerevisiae deletion strains, locus YDL134C, strain PPH21, active compounds read low 1.06 and 1 | S. cerevisiae deletion strains, locus YDL185W, strain tfp1, active compounds read low 0.966 and 1.01 | S. cerevisiae deletion strains, locus YDL192W, strain arf1, active compounds read low 1.02 and 1.01 | S. cerevisiae deletion strains, locus YDR101C, strain arx1, active compounds read low 0.98 and 1.01 | S. cerevisiae deletion strains, locus YDR150W, strain NUM1, active compounds read low 1.01 | S. cerevisiae deletion strains, locus YDR162C, strain NBP2, active compounds read low 1.01 and 0.986 | S. cerevisiae deletion strains, locus YDR318W, strain mcm21, active compounds read low 1.02 and 1.01 | S. cerevisiae deletion strains, locus YDR363W, strain ESC2, active compounds read low 0.964 | S. cerevisiae deletion strains, locus YDR388W, active compounds read low 0.994 and 1.01 | S. cerevisiae deletion strains, locus YDR502C, strain sam2, active compounds read low 0.993 and 0.995 | S. cerevisiae deletion strains, locus YEL061C, strain CIN8, active compounds read low 1 and 1.01 | S. cerevisiae deletion strains, locus YER002W, strain NOP16, active compounds read low 0.993 | S. cerevisiae deletion strains, locus YER110C, active compounds read low 0.972 and 1.02 | S. cerevisiae deletion strains, locus YER155C, strain BEM2, active compounds read low 0.995 and 1.01 | S. cerevisiae deletion strains, locus YER167W, strain BCK2, active compounds read low 0.996 and 1.02 | S. cerevisiae deletion strains, locus YGL078C, strain dbp3, active compounds read low 1.01 | S. cerevisiae deletion strains, locus YGL086W, strain mad1, active compounds read low 0.957 and 1.01 | S. cerevisiae deletion strains, locus YGL248W, strain PDE1, active compounds read low 1.02 and 1.01 | S. cerevisiae deletion strains, locus YGR078C, strain PAC10, active compounds read low 1 and 0.991 | S. cerevisiae deletion strains, locus YGR135W, strain pre9, active compounds read low 1.04 and 0.982 | S. cerevisiae deletion strains, locus YGR229C, strain SMI1, active compounds read low 0.977 | S. cerevisiae deletion strains, locus YGR252W, strain gcn5, active compounds read low 1.2 and 0.984 | S. cerevisiae deletion strains, locus YHR030C, strain SLT2, active compounds read low 0.998 and 1.01 | S. cerevisiae deletion strains, locus YHR079C, strain IRE1 (second series), active compounds read low 0.976 and 1.02 | S. cerevisiae deletion strains, locus YHR094C, strain hxt1, active compounds read low 0.991 and 1.01 | S. cerevisiae deletion strains, locus YHR129C, strain ARP1, active compounds read low 1 and 1.02 | S. cerevisiae deletion strains, locus YHR200W, strain rpn10, active compounds read low 0.995 and 1.01 | S. cerevisiae deletion strains, locus YIL066C, strain RNR3, active compounds read low 1 and 1.01 | S. cerevisiae deletion strains, locus YIL073C, strain SPO22, active compounds read low 0.935 and 1.03 | S. cerevisiae deletion strains, locus YIL125W, strain kgd1, active compounds read low 0.995 and 1.02 | S. cerevisiae deletion strains, locus YIR030C, strain dcg1, active compounds read low 1 and 1.02 | S. cerevisiae deletion strains, locus YJL095W, strain BCK1, active compounds read low 1.06 and 1.02 | S. cerevisiae deletion strains, locus YJL134W, strain LCB3, active compounds read low 0.997 and 1 | S. cerevisiae deletion strains, locus YJL168C, strain set2, active compounds read low 0.983 and 1.01 | S. cerevisiae deletion strains, locus YJL187C, strain SWE1 (second series), active compounds read low 1.01 and 1 | S. cerevisiae deletion strains, locus YJR043C, strain POL32, active compounds read low 1.02 and 1.04 | S. cerevisiae deletion strains, locus YJR075W, strain HOC1, active compounds read low 0.98 and 0.984 and 0.995 | S. cerevisiae deletion strains, locus YKL009W, strain mrt4, active compounds read low 1.02 and 1.04 | S. cerevisiae deletion strains, locus YKL068W, active compounds read low 0.976 and 1 | S. cerevisiae deletion strains, locus YKL085W, strain MDH1 (second series), active compounds read low 0.98 and 1.02 | S. cerevisiae deletion strains, locus YKL085W, strain MDH1, active compounds read low 0.98 and 1.02 | S. cerevisiae deletion strains, locus YKL190W, strain CNB1, active compounds read low 1.01 | S. cerevisiae deletion strains, locus YKR001C, strain vps1, active compounds read low 1 and 1.02 | S. cerevisiae deletion strains, locus YLR039C, strain RIC1, active compounds read low 1.11 and 1.07 | S. cerevisiae deletion strains, locus YLR058C, strain SHM2, active compounds read low 1.02 and 1.01 | S. cerevisiae deletion strains, locus YLR102C, strain apc9, active compounds read low 0.974 and 1.02 | S. cerevisiae deletion strains, locus YLR262C, strain YPT6, active compounds read low 1.14 and 1.01 | S. cerevisiae deletion strains, locus YLR268W, strain sec22, active compounds read low 0.995 and 0.998 | S. cerevisiae deletion strains, locus YLR330W, strain CHS5, active compounds read low 1 and 1.01 | S. cerevisiae deletion strains, locus YLR342W, strain FKS1 (second series), active compounds read low 1.03 and 1.05 | S. cerevisiae deletion strains, locus YLR371W, strain rom2, active compounds read low 0.979 and 1.02 | S. cerevisiae deletion strains, locus YLR418C, strain cdc73, active compounds read low 1 and 0.92 | S. cerevisiae deletion strains, locus YML016C, strain PPZ1, active compounds read low 0.99 and 1.01 | S. cerevisiae deletion strains, locus YML032C, strain rad52, active compounds read low 1.04 and 1.02 | S. cerevisiae deletion strains, locus YML124C, strain tub3, active compounds read low 0.992 and 1 | S. cerevisiae deletion strains, locus YMR078C, strain ctf18, active compounds read low 0.981 and 1.02 | S. cerevisiae deletion strains, locus YMR223W, strain ubp8, active compounds read low 1.03 and 1.02 | S. cerevisiae deletion strains, locus YMR263W, strain SAP30, active compounds read low 0.983 and 0.988 | S. cerevisiae deletion strains, locus YMR307W, strain GAS1, active compounds read low 1 and 1.24 and 1.1 | S. cerevisiae deletion strains, locus YNL067W, strain RPL9B, active compounds read low 0.993 and 1 | S. cerevisiae deletion strains, locus YNL128W, strain TEP1, active compounds read low 0.977 and 0.975 | S. cerevisiae deletion strains, locus YNL153C, strain GIM3, active compounds read low 1 | S. cerevisiae deletion strains, locus YNL175C, strain NOP13, active compounds read low 1.01 | S. cerevisiae deletion strains, locus YNL197C, strain WHI3, active compounds read low 1 | S. cerevisiae deletion strains, locus YNL224C, strain SQS1, active compounds read low 0.999 | S. cerevisiae deletion strains, locus YNL233W, strain BNI4, active compounds read low 0.999 and 0.995 | S. cerevisiae deletion strains, locus YNL250W, strain rad50, active compounds read low 0.94 and 1.02 | S. cerevisiae deletion strains, locus YNL271C, strain bni1, active compounds read low 0.994 and 1.02 | S. cerevisiae deletion strains, locus YNL298W, strain CLA4, active compounds read low 0.993 and 1.02 | S. cerevisiae deletion strains, locus YNL307C, strain MCK1, active compounds read low 0.989 and 1.01 | S. cerevisiae deletion strains, locus YNL322C, strain KRE1, active compounds read low 0.961 and 0.998 and 1.01 | S. cerevisiae deletion strains, locus YNR052C, strain pop2, active compounds read low 1.01 and 1.02 | S. cerevisiae deletion strains, locus YOL006C, strain TOP1, active compounds read low 0.949 and 0.93 | S. cerevisiae deletion strains, locus YOL012C, strain htz1 1.18 and 1.01 | S. cerevisiae deletion strains, locus YOL147C, strain pex11, active compounds read low 0.995 and 1.01 | S. cerevisiae deletion strains, locus YOR061W, strain CKA2, active compounds read low 1 and 1.01 | S. cerevisiae deletion strains, locus YOR069W, strain VPS5, active compounds read low 0.996 and 1.01 | S. cerevisiae deletion strains, locus YOR083W, strain WHI5 (second series), active compounds read low 1.01 | S. cerevisiae deletion strains, locus YOR136W, strain idh2, active compounds read low 0.979 and 1.01 | S. cerevisiae deletion strains, locus YOR144C, strain elg1, active compounds read low 1 and 1.01 | S. cerevisiae deletion strains, locus YOR184W, strain ser1, active compounds read low 1.05 and 1.06 | S. cerevisiae deletion strains, locus YOR316C, strain cot1, active compounds read low 0.988 and 1.02 | S. cerevisiae deletion strains, locus YPL055C, strain LGE1, active compounds read low 0.987 | S. cerevisiae deletion strains, locus YPL241C, strain CIN2, active compounds read low 1.01 | S. cerevisiae deletion strains, locus YPR119W, strain clb2, active compounds read low 0.984 and 1.01 | S. cerevisiae deletion strains, locus YPR141C, strain kar3, active compounds read low 0.981 and 1.02 | S. cerevisiae deletion strains, locus YPR163C, strain tif3, active compounds read low 0.992 and 1.01 | S. cerevisiae deletion strains, locus YPR167C, strain met16, active compounds read low 0.999 and 1.02 | S. cerevisiae deletion strains, strain wtn01, active compounds read low 0.962 and 1 | S. cerevisiae strains, strain wild type, active compounds read low 1.01

— PubChem BioAssay AID1159580 (chemical genetic matrix, 2015)
